The values below come from PubChem BioAssay (EPA / NIEHS).

Structures are written as SMILES. The source made the active and inactive calls. Rule for the calls: active = hit-call score of the fitted dose curve at least 0.9, where 1 is the maximum; inactive = score below 0.9.

Experiment [1] is described as follows: BSK_CASM3C_SRB: Viability Assessment in the BioMAP Diversity Plus: CASM3C Assay (AID 2283050).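 Note: cells exposed to compound for 24 h.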 The following applies: primary human coronary artery smooth muscle cells.
Read-out in experiment [2]: Thrombomodulin, THBD (gene 7056)
As to the kind of experiment: BSK_CASM3C_Thrombomodulin: BioMAP Diversity Plus: CASM3C Assay for Thrombomodulin Biomarker Activity (AID 2283051).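 Note: thrombomodulin protein level measured by ELISA 24 h after dosing.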 To be noted: primary human coronary artery smooth muscle cells; actives raise or lower the signal.

Read-out in experiment [3]: Tissue Factor, F3 (gene 2152)
As to the kind of experiment: BSK_CASM3C_TissueFactor: BioMAP Diversity Plus: CASM3C Assay for Tissue Factor Biomarker Activity (AID 2283052).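 Note: cell surface tissue factor protein level read by ELISA.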 To be noted: primary human coronary artery smooth muscle cells; actives raise or lower the signal.

Read-out in experiment [4]: Interferon-gamma inducible Protein 10 (IP10), CXCL10 (gene 3627)
As to the kind of experiment: BSK_hDFCGF_IP10: BioMAP Diversity Plus: hDFCGF Assay for Interferon-gamma inducible Protein 10 (IP10) Biomarker Activity (AID 2283053). To be noted: primary human foreskin fibroblasts; actives raise or lower the signal. In outline:
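ELISA quantification of IP-10 after a 24 h chemical exposure of human dermal foreskin fibroblast primary cultures. Both increases and decreases versus DMSO fitted.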

Read-out in experiment [5]: Urokinase-type plasminogen activator receptor (uPAR), PLAUR (gene 5329)
As to the kind of experiment: BSK_CASM3C_uPAR: BioMAP Diversity Plus: CASM3C Assay for Urokinase-type plasminogen activator receptor (uPAR) Biomarker Activity (AID 2283054).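 Note: cell-surface uPAR protein level quantified by ELISA.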 The following applies: primary human coronary artery smooth muscle cells; actives raise or lower the signal.

Read-out in experiment [6]: Vascular cell adhesion molecule 1 (VCAM1), VCAM1 (gene 7412)
As to the kind of experiment: BSK_CASM3C_VCAM1: BioMAP Diversity Plus: CASM3C Assay for Vascular cell adhesion molecule 1 (VCAM1) Biomarker Activity (AID 2283055).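 Note: VCAM-1 protein level quantified by ELISA on the cells.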 To be noted: primary human coronary artery smooth muscle cells; actives raise or lower the signal.

Read-out in experiment [7]: Collagen III, COL3A1 (gene 1281)
As to the kind of experiment: BSK_hDFCGF_CollagenIII: BioMAP Diversity Plus: hDFCGF Assay for Collagen III Biomarker Activity (AID 2283056). The following applies: primary human foreskin fibroblasts; actives raise or lower the signal. Summed up:
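ELISA read-out of collagen III from human skin fibroblast cultures sampled 24 h post-dosing. Values were derived by bidirectional fitting relative to the DMSO vehicle control.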

Read-out in experiment [8]: Epidermal growth factor receptor (EGFR), EGFR (gene 1956)
As to the kind of experiment: BSK_hDFCGF_EGFR: BioMAP Diversity Plus: hDFCGF Assay for Epidermal growth factor receptor (EGFR) Biomarker Activity (AID 2283057). To be noted: primary human foreskin fibroblasts; actives raise or lower the signal. Summed up:
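EGFR levels by ELISA in human dermal fibroblast cultures, 24 h post-treatment, fitted bidirectionally versus DMSO. Parallel wells stained with sulforhodamine B to detect overt cytotoxicity.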

Experiment [9] in a line: BSK_hDFCGF_Proliferation: Cell Proliferation Assessment in the BioMAP Diversity Plus: hDFCGF Assay (AID 2283059).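 Note: curves fitted for both rise and fall of signal versus DMSO baseline.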 The following applies: primary human foreskin fibroblasts. Summed up:
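This proliferation readout used SRB total-protein staining of human foreskin fibroblasts […], normalized to DMSO with bidirectional curve fitting.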

Read-out in experiment [10]: Macrophage colony-stimulating factor (MCSF), CSF1 (gene 1435)
As to the kind of experiment: BSK_hDFCGF_MCSF: BioMAP Diversity Plus: hDFCGF Assay for Macrophage colony-stimulating factor (MCSF) Biomarker Activity (AID 2283060). To be noted: primary human foreskin fibroblasts; actives raise or lower the signal. In outline: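 Primary human foreskin fibroblasts dosed with chemical; 24 h later, M-CSF quantified by ELISA; curves fitted in both directions vs DMSO negative control.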

The nature of experiment [11]: BSK_hDFCGF_SRB: Viability Assessment in the BioMAP Diversity Plus: hDFCGF Assay (AID 2283061).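 Note: cells exposed to compound for 24 h before the read.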 The following applies: primary human foreskin fibroblasts. In outline:
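Readout is SRB absorbance at 560 nm, reflecting total protein in parallel cultures of human foreskin fibroblasts harvested 24 h after chemical dosing. Activity was fitted bidirectionally relative to DMSO.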

Read-out in experiment [12]: TIMP metallopeptidase inhibitor 1 (TIMP1), TIMP1 (gene 7076)
As to the kind of experiment: BSK_hDFCGF_TIMP1: BioMAP Diversity Plus: hDFCGF Assay for TIMP metallopeptidase inhibitor 1 (TIMP1) Biomarker Activity (AID 2283062). To be noted: primary human foreskin fibroblasts; actives raise or lower the signal. In outline:
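Human skin fibroblasts (primary), hDFCGF system; compound exposure 24 h; TIMP-1 by ELISA; bidirectional fit vs DMSO negative control; overt cytotoxicity by SRB in parallel wells.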

Read-out in experiment [13]: Monokine induced gamma interferon (MIG), CXCL9 (gene 4283)
As to the kind of experiment: BSK_hDFCGF_MIG: BioMAP Diversity Plus: hDFCGF Assay for Monokine induced gamma interferon (MIG) Biomarker Activity (AID 2283063). The following applies: primary human foreskin fibroblasts; actives raise or lower the signal. In outline:
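Chemicals were added to primary human foreskin fibroblast cultures, which were sampled 24 h later. MIG levels were then quantified by ELISA and responses fitted in both directions relative to DMSO.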

Read-out in experiment [14]: Matrix Metallopeptidase 1 (MMP1), MMP1 (gene 4312)
As to the kind of experiment: BSK_hDFCGF_MMP1: BioMAP Diversity Plus: hDFCGF Assay for Matrix Metallopeptidase 1 (MMP1) Biomarker Activity (AID 2283064). The following applies: primary human foreskin fibroblasts; actives raise or lower the signal. In outline: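 Human foreskin fibroblasts exposed to chemical for 24 h; MMP1 detected by ELISA, with DMSO as baseline for bidirectional fitting.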

Read-out in experiment [15]: Vascular cell adhesion molecule 1 (VCAM1), VCAM1 (gene 7412)
As to the kind of experiment: BSK_hDFCGF_VCAM1: BioMAP Diversity Plus: hDFCGF Assay for Vascular cell adhesion molecule 1 (VCAM1) Biomarker Activity (AID 2283065). To be noted: primary human foreskin fibroblasts; actives raise or lower the signal. In outline:
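Human foreskin fibroblast primary cells, chemical exposure 24 h; VCAM-1 by ELISA; bidirectional fit, DMSO = negative control/baseline.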

Read-out in experiment [16]: Plasminogen activator inhibitor-1 (PAI1), SERPINE1 (gene 5054)
As to the kind of experiment: BSK_hDFCGF_PAI1: BioMAP Diversity Plus: hDFCGF Assay for Plasminogen activator inhibitor-1 (PAI1) Biomarker Activity (AID 2283066). The following applies: primary human foreskin fibroblasts; actives raise or lower the signal. Summed up: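 PAI-1 levels in human dermal foreskin fibroblasts were quantified by ELISA 24 h after dosing, with gain or loss analysed against DMSO. Overt cytotoxicity was checked by sulforhodamine B total-protein staining in parallel cultures.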

Read-out in experiment [17]: Intercellular Adhesion Molecule 1 (ICAM1), ICAM1 (gene 3383)
As to the kind of experiment: BSK_KF3CT_ICAM1: BioMAP Diversity Plus: KF3CT Assay for Intercellular Adhesion Molecule 1 (ICAM1) Biomarker Activity (AID 2283067). The following applies: primary human keratinocytes with fibroblasts; actives raise or lower the signal. Summed up:
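ICAM-1 levels are measured by ELISA 24 h after dosing a primary human co-culture of keratinocytes and foreskin fibroblasts. Activity in either direction is fitted relative to DMSO vehicle.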

Read-out in experiment [18]: Interferon-gamma inducible Protein 10 (IP10), CXCL10 (gene 3627)
As to the kind of experiment: BSK_KF3CT_IP10: BioMAP Diversity Plus: KF3CT Assay for Interferon-gamma inducible Protein 10 (IP10) Biomarker Activity (AID 2283068). To be noted: primary human keratinocytes with fibroblasts; actives raise or lower the signal. In outline:
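Signal is secreted/surface IP-10 by ELISA in a human primary skin co-culture of keratinocytes and foreskin fibroblasts, taken 24 h post-dosing; DMSO served as negative control.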

A short description of experiment [19]: BSK_KF3CT_SRB: Viability Assessment in the BioMAP Diversity Plus: KF3CT Assay (AID 2283069).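 Note: read 24 h after compound addition; fitted for both signal gain and loss against DMSO baseline.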 The following applies: primary human keratinocytes with fibroblasts. In outline: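 Overt cytotoxicity is assessed as total protein by sulforhodamine B staining in parallel human skin co-cultures at 24 h after dosing. DMSO serves as negative control and baseline.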

Read-out in experiment [20]: Interleukin-8 (IL8), CXCL8 (gene 3576)
As to the kind of experiment: BSK_hDFCGF_IL8: BioMAP Diversity Plus: hDFCGF Assay for Interleukin-8 (IL8) Biomarker Activity (AID 2283058). To be noted: primary human foreskin fibroblasts; actives raise or lower the signal. In outline:
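Cells used are human skin primary fibroblasts. Chemical is added, cultures run 24 h, then IL-8 is quantified by ELISA, and gain or loss versus DMSO control is fitted in both directions.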

`CN(C)C(=O)Nc1cccc(C(F)(F)F)c1`: the outcome in experiment [1], in [2], in experiment [3], in experiment [4], in experiment [5] and in experiment [6] was inactive. In addition, the result in experiment [7], in [8], in [9], in experiment [10], in experiment [11] and in experiment [12] was inactive. Besides, the outcome in experiment [13], in [14], in experiment [15], in [16], in experiment [17] and in [18] was inactive. For the same compound, the result in experiment [19] was inactive.

As to `Cc1ccn2nc(S(=O)(=O)Nc3c(F)cccc3F)nc2n1`, the outcome in experiment [1], in experiment [2], in experiment [3], in experiment [4], in experiment [5] and in experiment [6] was inactive. Also, the result in experiment [7], in experiment [8], in experiment [9], in [10], in experiment [11] and in experiment [12] was inactive. Moreover, the result in experiment [13], in experiment [14], in experiment [15], in [16], in experiment [17] and in experiment [18] was inactive. Also, the result in [19] was inactive.

As for `CNc1cnn(-c2cccc(C(F)(F)F)c2)c(=O)c1Cl`, the result in [1], in experiment [2], in experiment [3], in [4], in experiment [5] and in experiment [6] was inactive. Also, the outcome in experiment [7], in experiment [8], in [9], in experiment [10], in experiment [11] and in [12] was inactive. The outcome in [13], in experiment [14], in [15], in experiment [16], in experiment [17] and in experiment [18] was inactive. Also, the result in experiment [19] was inactive.

`S=C1NCCN1`: the result in experiment [1], in experiment [2], in experiment [3], in experiment [4], in [5] and in experiment [6] was inactive. Also, the result in experiment [7], in experiment [8], in experiment [20], in [9], in [10] and in [11] was inactive. Moreover, the result in experiment [12], in [13], in experiment [14], in experiment [15], in experiment [16] and in [17] was inactive. Further, the result in experiment [18] and in experiment [19] was inactive.

As for `CCC(=NOC/C=C/Cl)C1=C(O)CC(C2CCOCC2)CC1=O` (stereo not drawn), the outcome in [1], in [2], in experiment [3], in [4], in [5] and in [6] was inactive. For the same compound, the result in experiment [8], in experiment [9], in [10], in experiment [11], in experiment [12] and in experiment [13] was inactive. For the same compound, the outcome in experiment [14], in [15], in experiment [16], in [17], in experiment [18] and in experiment [19] was inactive.

Turning to `CCNc1nc(Cl)nc(NC(C)(C)C#N)n1`, the result in experiment [1], in experiment [3], in experiment [4], in [6], in experiment [8] and in [10] was inactive. Also, the result in experiment [11], in [12], in experiment [13], in experiment [14], in [15] and in experiment [17] was inactive. The outcome in experiment [18] and in experiment [19] was inactive. Also, the concentration at half-maximal activity (AC50) is 3.97 µM (active) in experiment [2], 30.8 µM (active) in experiment [5], 12.2 µM (active) in experiment [9] and 10.6 µM (active) in experiment [16].

One may read the AC50 as the midpoint of the concentration-response curve, whichever way the signal moves.
